Format in all cases: functional
In assay [1] the test system is Plasmodium falciparum. The assay is described as follows: GSK_TCMDC: Inhibition of Plasmodium falciparum 3D7 in whole red blood cells, using parasite LDH activity as an index of growth. Test compounds present at 2uM.
In assay [2] the test system is Plasmodium falciparum. The assay is described as follows: GSK_TCMDC: Inhibition of Plasmodium falciparum Dd2 in whole red blood cells, using parasite LDH activity as an index of growth. Test compounds present at 2uM.
Assay [3] has as its system HepG2. The assay is described as follows: GSK_TCMDC: Percent inhibition of human HepG2 cell line. Test compounds present at 10uM.

The values below come from ChEMBL document CHEMBL1157539, “Thousands of chemical starting points for antimalarial lead identification” (Nature, 2010).

Turning to `Cc1cccnc1CNc1nccc2c(C)c(C)[nH]c12.Cl`, the Inhibition in assay [1] stood at 100%; in assay [2], 28%; in assay [3], 27%.
Regarding `CN(C(=O)Cc1ccc(Cl)c(Cl)c1)C1CCN(CCCCCNC(=O)/C=C/c2ccc(Cl)c(Cl)c2)CC1`, the Inhibition was determined as 84% in assay [1], 13% in assay [2] and 87% in assay [3].
For `CCOc1ccc2[nH]c(C)cc(=NN=Cc3cccc(C)n3)c2c1`, in that order: 99%, 73% and 6%.
With `COc1cccc2cc(C(=O)N[C@@H](CC(C)C)C(=O)N[C@H](/C=N/NC(=O)c3ccccc3)Cc3c[nH]cn3)oc12`, the Inhibition turned out to be 99% in assay [1], 90% in assay [2] and 3% in assay [3].
With `Cc1nc(O)c2c(ccc3ccc(CN(C)c4ccc(C(=O)N[C@@H](CCC(=O)O)C(=O)O)cc4)cc32)n1`, the values for the Inhibition in assay [1], in assay [2] and in assay [3] were 95%, 27% and 42%, respectively.
The corresponding values for `CCc1ccc(CN(Cc2ccc(C)cc2)Cc2ccc(NC(C)=O)cc2)cc1` are 89%, 79% and 6%.
On to `N=C1NC(c2ccccc2)(c2ccccc2)C(=O)N1CC=Cc1ccccc1.O=C(O)C(F)(F)F`, for which the Inhibition in assay [1] is 98%; in assay [2], 70%; in assay [3], 23%.
The corresponding values for `Cc1cc(=NN=Cc2ccccc2Cl)c2ccccc2[nH]1` are 100%, 30% and 0%.
The corresponding values for `Cc1cc(NC(=O)Nc2cccc(N(C)C)c2)c2ccccc2n1` are 97%, 95% and 0%.
Regarding `O=C(O)C(F)(F)F.OC1CCCN(Cc2ccc(-c3ccc(-c4nc5cc(F)ccc5[nH]4)cc3)cc2)C1` (centres undefined), the Inhibition in assay [1] turned out to be 100%; in assay [2], 79%; in assay [3], 55%.
Consider `CCCN(Cc1nnc(-c2cccs2)o1)C(=O)C1COc2ccccc2O1` (centres undefined), for which the Inhibition in assay [1] is 87%; in assay [2], 49%; in assay [3], 1%.
For `O=C(Nc1ccc(CN2CCN(S(=O)(=O)c3ccc(Cl)s3)CC2)cc1)c1cccs1.O=C(O)C(F)(F)F`, in that order: 92%, 87% and 14%.
Consider `CCNc1cc(C(=O)N[C@@H](Cc2ccccc2)[C@H](O)CNC(C)CCCC(C)C)cc(N2CCCS2(=O)=O)c1.O=CO` (some centres undefined), for which the Inhibition in assay [1] turned out to be 99%; in assay [2], 98%; in assay [3], 2%.
The corresponding values for `O=[N+]([O-])c1cc(/C=N/Nc2nc3ccccc3[nH]2)ccc1O` are 98%, 14% and 0%.
Regarding `CC(CN(C)C)C(=O)Nc1ccc(-c2ccc(-c3nc4cc(F)ccc4[nH]3)cc2)cc1` (centres undefined), the Inhibition was 100% in assay [1], 95% in assay [2] and 14% in assay [3].
The corresponding values for `NC(=O)c1ccc(C(=O)Nc2cccc(-c3cccc(-c4nc5cc(C(F)(F)F)ccc5[nH]4)c3)c2)cc1` are 100%, 36% and 63%.
The corresponding values for `Cc1cccc(C(=O)Nc2ccc(N3CCCN(Cc4cccc(O)c4)CC3)cc2)c1.O=C(O)C(F)(F)F` are 92%, 44% and 2%.
The corresponding values for `CC(C)(C)c1ccc(CN2CCC(NC(=O)c3ccc(-c4cccc(F)c4)s3)CC2)cc1.O=C(O)C(F)(F)F` are 92%, 24% and 35%.
Take `COC(=O)c1ccc2[nH]cc(C3CCN(CCC4CCN(C(=O)/C=C/c5ccc(Cl)c(Cl)c5)CC4)CC3)c2c1`: the Inhibition is given as 97% in assay [1], 59% in assay [2] and 24% in assay [3].
`Cc1cc(NC(=O)Nc2ccc(C(C)C)cc2)c2ccccc2n1.Cl`: the Inhibition in assay [1] came out at 99%; in assay [2], 16%; in assay [3] it was 7%.
As for `COc1ccc2nc3cc(Cl)ccc3c(Nc3ccc(Sc4ccc(Nc5c6ccc(Cl)cc6nc6ccc(OC)cc56)cc4)cc3)c2c1.Cl`, the Inhibition in assay [1] amounted to 92%; in assay [2], 94%; in assay [3], 1%.
The corresponding values for `c1cncc(-c2cccc(CNc3nccc(Nc4ccc(OCCN5CCOCC5)cc4)n3)c2)c1` are 93%, 27% and 1%.
Take `CCOc1cc(C(=O)NCCN2CCCCC2)ccc1-c1nc2cc(Cl)ccc2[nH]1`: the Inhibition was found to be 99% in assay [1], 8% in assay [2] and 4% in assay [3].
The corresponding values for `COC(=O)c1ccc2nc(-c3cc(-c4cccc(-c5ccccc5)c4)cnc3N)[nH]c2c1` are 100%, 61% and 25%.
For the compound `CCc1ccc(CN2CCC(CNC(=O)c3cc(-c4cccc(Cl)c4)cs3)C2)cc1.O=C(O)C(F)(F)F` (centres undefined), the Inhibition is on record as 88% in assay [1], 19% in assay [2] and 27% in assay [3].
Regarding `CC(C)(C)c1ccc(C(=O)Nc2cccc(Nc3c(C(=O)NCc4cccc(C(F)(F)F)c4)cnc4c(O)cccc34)c2)cc1.O=C(O)C(F)(F)F`, the Inhibition was 83% in assay [1], 79% in assay [2] and 40% in assay [3].
For `CC(=O)c1ccc2c(c1)CCN(CCC1CCC(NC(=O)c3cc4ccccc4[nH]3)CC1)CC2.Cl` (centres undefined), in that order: 86%, 47% and 64%.
For `CC(C)Cn1cc(C2CCN(CCN3CCC(CNC(=O)c4ccc(-c5ccc(C(F)(F)F)cc5)cc4)CC3)CC2)c2ccccc21`, in that order: 100%, 87% and 100%.
The corresponding values for `COc1ccc(N2CCN(c3nc(Nc4ccc(NC(C)=O)cc4)nc(N4CCCC4)n3)CC2)cc1` are 91%, 38% and 0%.
Consider `O=C(O)C(F)(F)F.OCC1CCN(Cc2ccc(-c3ccc(-c4nc5cc(C(F)(F)F)ccc5[nH]4)s3)cc2)CC1`, for which the Inhibition in assay [1] was 100%; in assay [2], 90%; in assay [3], 35%.
`CCc1cccc(-n2c(=O)c3cccnc3n2CC(=O)NC2CCCC2)c1`: the Inhibition in assay [1] is 94%; in assay [2] it was 13%; in assay [3], 2%.
For `CCCCCCC(C)c1cc(O)c2c(c1)OC(=O)CC2(CC)c1ccccn1.Cl` (centres undefined), in that order: 100%, 0% and 15%.
On to `Nc1c2ccccc2nc2ccc(Cl)cc12`, for which the Inhibition in assay [1] is 100%; in assay [2], 100%; in assay [3], 55%.
Regarding `O=C(/C=C/c1ccc(Cl)cc1Cl)NCCCCCN1CCC(c2c[nH]c3ccccc23)CC1`, the values for the Inhibition in assay [1], in assay [2] and in assay [3] were 99%, 9% and 95%, respectively.
With `O=C(Nc1ccc([N+](=O)[O-])cc1Cl)c1cc2ccccc2cc1O`, the results for the Inhibition in assay [1], in assay [2] and in assay [3] were 94%, 28% and 6%, respectively.
The corresponding values for `CCN(CC)CCCSc1ccc(-c2ccc(SCCCN(CC)CC)cc2)cc1` are 87%, 30% and 38%.
For the compound `CCc1cc(C(=O)c2cccc(C)c2)c(NC(=O)CN2CCN(C(=O)c3ccco3)CC2)s1`, the Inhibition is recorded as 91% in assay [1], 85% in assay [2] and 0% in assay [3].
Take `COc1ccc2nc3cc(Cl)ccc3c(Nc3ccc(O)c(CNC(C)C)c3)c2c1`: the Inhibition in assay [1] was found to be 100%; in assay [2] it was 100%; in assay [3] it was 5%.
Regarding `O=C(O)C(F)(F)F.Oc1ccc(CCNc2nc(NCc3ccccc3-c3cccc(Cl)c3)nc(N3CCNCC3)n2)cc1`, the Inhibition was found to be 84% in assay [1], 11% in assay [2] and 15% in assay [3].
Consider `C(=NN=c1cc[nH]c2ccccc12)c1ccncc1`, for which the Inhibition is 95% in assay [1], 27% in assay [2] and 7% in assay [3].
As to `O=C(NC1CCCCN(Cc2ccccc2O)C1)c1ccc(-c2ccccc2)cc1.O=C(O)C(F)(F)F` (centres undefined), the Inhibition in assay [1] came out at 97%; in assay [2], 61%; in assay [3], 21%.
The corresponding values for `O=C(NCC1CCN(Cc2cccc(F)c2)C1)c1cc(-c2cccc(C(F)(F)F)c2)cs1.O=C(O)C(F)(F)F` (centres undefined) are 96%, 10% and 31%.
The corresponding values for `CCn1c(-c2nonc2N)nc2c(-c3cccc(NC(=O)Nc4cccc(OC)c4)c3)ncc(OCCCN)c21.O=C(O)C(F)(F)F` are 92%, 69% and 1%.
Consider `CCNc1cc(C(=O)N[C@@H](Cc2cc(F)cc(F)c2)[C@H](O)CNCc2cccc(C(F)(F)F)c2)cc(N2CCCCS2(=O)=O)c1.Cl`, for which the Inhibition was 99% in assay [1], 80% in assay [2] and 1% in assay [3].
For `Clc1cccc(C=NNc2nc(=Nc3ccccc3)[nH]c(=Nc3ccccc3)[nH]2)c1`, in that order: 92%, 15% and 0%.
For `COc1ccccc1C1CCN(C2CCC(NC(=O)c3cc4cc(C(C)C)ccc4[nH]3)CC2)CC1` (centres undefined), in that order: 100%, 98% and 100%.
Take `CN1CCN(c2ccnc3ccc(NC(=O)N(C)c4ccc(Cl)c(Cl)c4)cc23)CC1`: the Inhibition was 100% in assay [1], 85% in assay [2] and 5% in assay [3].
Turning to `Cc1ccc(C(C#N)c2ccc3c(C(F)(F)F)cc(C(F)(F)F)nc3n2)cc1` (centres undefined), the Inhibition in assay [1] worked out at 96%; in assay [2], 36%; in assay [3] it was 14%.
The corresponding values for `Cc1cccc2nc(-c3cccc(-c4cccc(NC(=O)Nc5ccc(Cl)cc5)c4)c3)[nH]c12` are 100%, 94% and 23%.
The corresponding values for `O=C(NCCCCN1CC=C(c2ccc3c(c2OCC2CC2)CCCC3)CC1)c1ccc(-c2ccc(C(F)(F)F)cc2)cc1` are 93%, 60% and 25%.
The corresponding values for `COc1ccc2nccc([C@@H](O)CN3CCC(NCCOc4ccccc4C(F)(F)F)CC3)c2c1.O=C(O)C(=O)O` are 98%, 95% and 2%.
In the case of `Cl.N#Cc1ccc2c(c1)CCN(CCC1CCC(NC(=O)Nc3ccncc3)CC1)C2` (centres undefined), the results for the Inhibition in assay [1], in assay [2] and in assay [3] were 85%, 3% and 6%, respectively.
The corresponding values for `O=C(/C=C/c1ccc(Cl)c(Cl)c1)N1CCN(C(=O)Nc2ccc(C(F)(F)F)cc2)CC1` are 98%, 100% and 47%.
For `O=C(Nc1cccc(-c2nn3ccccc3c2-c2ccnc(Nc3cccc(-c4cnco4)c3)n2)c1)C1CCCCC1`, in that order: 95%, 99% and 71%.
Turning to `O=C(Nc1cccc(-c2cccc(-c3nc4cc(F)ccc4[nH]3)c2)c1)Nc1ccc(F)c(F)c1F`, the Inhibition is given as 100% in assay [1], 100% in assay [2] and 83% in assay [3].
As for `Clc1ccc(CNc2ccnc(NCc3cccnc3N3CCCC3)n2)c(Cl)c1`, the Inhibition is on record as 85% in assay [1], 53% in assay [2] and 37% in assay [3].
For `Cn1nccc1C(=O)NCCNCc1ccc(-c2ccc(-c3nc4ccccc4[nH]3)s2)cc1.O=C(O)C(F)(F)F`, in that order: 100%, 97% and 23%.
The corresponding values for `CS(=O)(=O)CCNc1cc(N2CCc3ncnc(Nc4ccc(OCc5cccc(F)c5)c(Cl)c4)c3C2)ncn1` are 96%, 50% and 0%.

Usually Inhibition stands for the change of the read-out against control, counted positive when it falls. A high value points to a strong effect.
